Measurements from PubChem BioAssay (NCI).
About 79,000 compounds went through this panel and 15% of them were active in at least one assay; those are over-represented in the sample as a whole. Rule as the data show it: active = growth inhibition above about 70%; inactive = the rest.

Legend:
[1] = NCI Yeast Anticancer Drug Screen. Data for the rad50 strain (AID 155);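 also: 0% = growth of vehicle-only cultures of the same strain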; details: S. cerevisiae rad50 strain growth inhibition; at 50.0 µM; hits give high values
Outline: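 Growth of the mutant yeast was measured after compound exposure and referenced to vehicle-treated cultures.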

[2] = NCI Yeast Anticancer Drug Screen. Data for the mec2-1 strain (AID 157); details: S. cerevisiae mec2-1 strain, at 50.0 µM, hits give high values
Outline: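 Vehicle-treated cultures served as reference for growth inhibition of compound-exposed mec2-1 yeast.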

[3] = NCI Yeast Anticancer Drug Screen. Data for the sgs1 mgt1 strain (AID 161);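 also: 0% = growth of cultures given vehicle only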; details: S. cerevisiae sgs1 mgt1 strain, at 50.0 µM, hits give high values
Outline: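 Inhibition of yeast growth, normalised to vehicle-treated controls, is reported for a strain bearing genetic alterations in DNA damage repair.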

[4] = NCI Yeast Anticancer Drug Screen. Data for the cln2 rad14 strain (AID 165);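 also: 0% = growth equal to vehicle treated cultures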; details: S. cerevisiae cln2 rad14 strain, at 50.0 µM, hits give high values
Outline: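 Each compound was tested on cln2 rad14 yeast. Inhibition of growth was calculated against vehicle-exposed controls.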

[5] = NCI Yeast Anticancer Drug Screen. Data for the bub3 strain (AID 167); details: S. cerevisiae bub3 mutant strain, at 50.0 µM, hits give high values
Outline: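 Whole-cell yeast assay. The mutant strain was incubated with compounds, and growth inhibition was determined by comparison with vehicle-treated cells.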

[6] = NCI Yeast Anticancer Drug Screen. Data for the mlh1 rad18 strain (AID 175); details: S. cerevisiae mlh1 rad18 strain growth inhibition; at 50.0 µM; hits give high values
Outline: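 Vehicle-treated cultures served as the reference for growth inhibition in a yeast strain carrying DNA damage repair alterations exposed to each compound.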

Measured: growth inhibition

Cc1ccc(C2(O)CCCCC2)cc1
inactive: [1] -9.8% | [2] -8.45% | [3] -32% | [4] 26.2% | [5] -8.95% | [6] 7.1%

CC(C)OC1(c2ccccc2)c2cccc3cccc(c23)C1(O)c1ccccc1 (configuration not stated)
inactive: [1] 18.2% | [2] -3.6% | [3] 22.8% | [4] 7.7% | [5] 3.35% | [6] 6.75%

CC1(C)CC(=O)OC/C=C\CC(Cc2ccccc2)C(=O)C1 (configuration not stated)
inactive: [1] 4.6% | [2] 15.2% | [3] -12.3% | [4] 6.8% | [5] 12.2% | [6] 1.9%

COC(=O)C(O)C(O)C(O)C(O)C(O)CO (configuration not stated)
inactive: [1] -1.4% | [2] -12.1% | [3] 0.25% | [4] -45.4% | [5] -8.6% | [6] -5.3%

Cc1cc(=O)[nH]c(N/N=C/c2ccc(O)cc2)n1
inactive: [1] -28.9% | [2] -44.5% | [3] -14.7% | [4] 2.65% | [5] -30.4% | [6] -26.8%

CC(=O)Oc1ccccc1OC(=S)N(C)C
inactive: [1] 11.2% | [2] -7.35% | [3] -5.5% | [4] -39.2% | [5] 15.8% | [6] -26.8%

c1ccc(CNC2Cc3ccccc3C2)cc1
inactive: [1] 19.6% | [2] -10.7% | [3] 0.55% | [4] -36.1% | [5] -11.7% | [6] -2.4%

CC1=C(/C=C/C(C)=C\c2cc(C)cc(=O)o2)C(C)(C)CCC1
inactive: [1] 23.1% | [2] -1.5% | [3] 8.7% | [4] -26.6% | [5] 5.75% | [6] 16.9%

O=S(=O)(O)CCCCO
inactive: [1] 4.4% | [2] -29.9% | [3] 0.9% | [4] 22.2% | [5] 6.15% | [6] 10.2%

NC(=S)N/N=C(\CCC(=O)Nc1ccccc1[N+](=O)[O-])CC(=O)c1ccco1
inactive: [1] -1.55% | [2] -1.95% | [3] -19.9% | [4] 27.4% | [5] -19.8% | [6] 6.3%

NC(=S)N1CC=CCC1
inactive: [1] -8.65% | [2] 0.9% | [3] -3.4% | [4] 7.95% | [5] 3.9% | [6] -6.8%

CC(O)CNCc1ccc(N(C)C)cc1 (configuration not stated)
inactive: [1] -15.8% | [2] 0.4% | [3] 6.8% | [4] -8.85% | [5] -4.65% | [6] 13.7%

S=c1nc(-c2ccnc(-c3nc(=S)[nH][nH]3)c2)[nH][nH]1
inactive: [1] -18.4% | [2] -18.4% | [3] -18.8% | [4] 43.7% | [5] -9.75% | [6] -43.7%

OC(CN1CCCCC1)c1ccncc1 (configuration not stated)
inactive: [1] 0.5% | [2] -24.8% | [3] -8.4% | [4] -0.9% | [5] 1% | [6] 1.4%

COC(=O)C1(C)CCCC2(C)C3CC(O)C(C(C)C)=CC3(O)CCC12 (configuration not stated)
inactive: [1] 10.2% | [2] -4.65% | [3] 15.9% | [4] -12.6% | [5] -1% | [6] 15.3%

O=C1NCC2Cc3ccccc3C(c3ccccc3)=C12 (configuration not stated)
inactive: [1] -1.6% | [2] -1.1% | [3] 5.6% | [4] -6.15% | [5] -3.9% | [6] -4.25%

O=C1NCC(c2ccccc2)(C2CC2)O1 (configuration not stated)
inactive: [1] 7.85% | [2] 6.65% | [3] -13.3% | [4] -44.6% | [5] 5.1% | [6] -27.1%

COc1ccc2nc3cc(Cl)ccc3c(NCCCC3CCCN4CCCCC34)c2c1 (configuration not stated)
inactive: [1] 50% | [2] 40.5% | [3] 2% | [4] 6.15% | [5] 11.7% | [6] 38.4%

CC(=O)OCC1OC(Oc2ccccc2)C(OC(C)=O)C(OC(C)=O)C1OC(C)=O (configuration not stated)
inactive: [1] -3.4% | [2] -5.3% | [3] -0.05% | [4] 12.4% | [5] -4.1% | [6] -10.7%

COc1ccc(CCN=C(c2ccccc2)c2ccccc2)cc1OC
inactive: [1] 22.4% | [2] 10.2% | [3] 8.75% | [4] -27.4% | [5] 10.3% | [6] 12.7%

COC(=O)[C@@]12C(=O)N[C@@H](Cc3ccccc3)[C@@H]1[C@H](C)C(C)=C[C@@H]2CO
inactive: [1] -27.4% | [2] -45.3% | [3] -44.9% | [4] -27.8% | [5] -32.2% | [6] -24.3%

O=[N+]([O-])c1ccc(CCCn2cnc3c(Cl)ncnc32)c([N+](=O)[O-])c1
inactive: [1] 15% | [2] 0.95% | [3] 7.95% | [4] -1.45% | [5] 1.2% | [6] -10.6%

COc1ccc(C(=O)Nc2ccccc2CCC2CCCCN2C)cc1 (configuration not stated)
inactive: [1] 29.2% | [2] 3% | [3] 10.3% | [4] 22.4% | [5] 1.15% | [6] 19%

O=C1NC(N2CCCC(CO)C2)=N/C1=C\c1cccs1 (configuration not stated)
inactive: [1] 8.1% | [2] -6.8% | [3] -3.4% | [4] 3.25% | [5] -14.4% | [6] -39.7%

Oc1cc(O)c2c(c1)O[C@@H](c1ccc(O)c(O)c1)[C@H](O)C2
inactive: [1] 5.75% | [2] -37.4% | [3] 0.2% | [4] 6.15% | [5] -12.7% | [6] 7.55%

c1ccc(CNc2ncnc3n[nH]nc23)cc1
inactive: [1] -14% | [2] -11.8% | [3] 1.2% | [4] 0.3% | [5] 20.1% | [6] -8.3%

CCOC(=O)c1noc(Oc2ccc(Cl)cc2Cl)n1
inactive: [1] -13.9% | [2] 0.15% | [3] -10.8% | [4] -4.35% | [5] -9.3% | [6] 15.1%

Cc1cc(-c2cscn2)c(O)c([N+](=O)[O-])c1
inactive: [1] 3.05% | [2] 3.9% | [3] 27.2% | [4] 12.4% | [5] 1.5% | [6] 7.6%

Nc1ccccc1C(=O)CCc1c[nH]c2ccccc12
inactive: [1] 5.05% | [2] 9.05% | [3] 7.6% | [4] -42.4% | [5] -12.1% | [6] 12.3%

CCCCS(=O)(=O)CCCC
inactive: [1] 18.5% | [2] 0.9% | [3] -10.2% | [4] 0.6% | [5] -1.3% | [6] 22.9%

CNCC(C(=O)C(CNC)c1ccccc1)c1ccccc1 (configuration not stated)
inactive: [1] -1.15% | [2] -6.45% | [3] 11.4% | [4] 7.6% | [5] 4% | [6] 21.9%

CC(=O)CC(=O)N1CCCCCC1
inactive: [1] -0.65% | [2] -16.9% | [3] 0.5% | [4] 11.8% | [5] -13.3% | [6] 25.1%

CCC1(CC)OC(=O)C(=O)N1N(C)C
inactive: [1] -16.9% | [2] -0.8% | [3] -13.9% | [4] -15.2% | [5] -10.9% | [6] -13.7%

COc1ccc(O)c(C(=O)O)c1
inactive: [1] -20.2% | [2] -12.3% | [3] -7.55% | [4] 12.6% | [5] -3.35% | [6] 2.15%

CN1CCC(c2ccccc2)(c2ccccc2)OC1c1ccccc1 (configuration not stated)
inactive: [1] 1.65% | [2] -12.2% | [3] -7.85% | [4] 1.35% | [5] 8.85% | [6] -18.2%

Cc1ccc(-n2cc(-c3ccc(Cl)cc3)c3c(=N)n(N)cnc32)cc1
inactive: [1] -12.2% | [2] -14.2% | [3] 49.8% | [4] 26.2% | [5] 16.8% | [6] 47%

Clc1ccccc1-c1c2ccccc2cc2ccc3ccccc3c12
inactive: [1] -6.75% | [2] -11.6% | [3] -3.85% | [4] -39.5% | [5] 18.9% | [6] -12.4%

c1ccc(-c2nnc(-c3ccc4ccccc4c3)o2)cc1
inactive: [1] -0.1% | [2] -6.5% | [3] 1.1% | [4] -40% | [5] 13.4% | [6] -2%

Cn1c(=O)c2c(-c3ccccc3)onc2n(C)c1=O
inactive: [1] 16.3% | [2] 12.8% | [3] 22.4% | [4] 33.7% | [5] 2.8% | [6] 44.8%

COc1cc(NS(=O)(=O)c2ccc(C)cc2)c2nccnc2c1
inactive: [1] 14.1% | [2] 15.7% | [3] 18.6% | [4] -3.35% | [5] 11.9% | [6] 29.6%

N#CC(=Nc1ccc2ccccc2c1)C1=C(O)c2ccccc2C1=O
inactive: [1] 15.8% | [2] -3.2% | [3] 0.2% | [4] -30.4% | [5] 10.2% | [6] 11.8%

Cc1cccc(C)c1N1C(=O)C2c3[nH]c4ccccc4c3C3CCC(C(C)(C)C)CC3C2C1=O (configuration not stated)
inactive: [1] 37.7% | [2] 11.4% | [3] 28.2% | [4] 1.8% | [5] 3.4% | [6] 18.1%
